# Results published in PubChem BioAssay AID1981 (Southern Research Specialized Biocontainment Screening …, 2009).
# Out of some 2,200 compounds screened, about 480 (22%) were called active. No rule for the calls is given here. These entries were drawn from the full list. Entries with a potency or affinity are not part of this list.
# Assay: S. Typhimurium GFP fluorescence dose response in modified counterscreen for PhoP regulon inhibitor project (AID 1981);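 also: 0% = induced DMSO wells and 100% = uninduced wells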
# Settings: 4 h; series mostly up to 150 µM; inhibition: at the top concentration
row,Compound,inhibition
1,CC(C)Cc1oc(C(=O)O)cc1CN,10.4% (inactive)
2,Nc1nc(C2CCCCC2)cs1,-11.9% (inactive)
3,CCN(CC(=O)Nc1ccc(N2CCOCC2)cc1)Cc1nc2ccccc2c(=O)[nH]1,-1.37% (inactive)
4,COc1ccc(OC)c(/C=N/NC(=O)Cc2nc3ccccc3[nH]2)c1,8.7% (inactive)
5,COc1ccc(OC)c(/C=N/NC(=O)c2cc3c(OC)c(OC)ccc3[nH]2)c1,-13.9% (inactive)
6,C#CCOc1c(Cl)cc(/C=N/O)cc1OC,-8.22% (inactive)
7,Cc1nn(-c2ncc(C(F)(F)F)cc2Cl)c(=O)n1-c1cccc(Cl)c1,-20.8% (inactive)
8,Cc1ccc(C)n1-c1cccc(N)c1,8.69% (inactive)
9,O=S1(=O)CC(O)C(Nc2ccccc2Cl)C1 (configuration not stated),0.99% (inactive)
10,COc1ccccc1NC(=O)Cn1nnc(-c2ccccc2NC(=O)c2cccs2)n1,-1.7% (inactive)
11,CCN(CC)S(=O)(=O)c1cccc(NC(=O)Nc2cccc(C(F)(F)F)c2)c1,4.19% (inactive)
12,Fc1cc(Br)ccc1NC(=S)Nc1ccccc1,-7.83% (inactive)
13,COC(=O)Cc1ccc(NC(=S)N2CCN(c3ccc(F)cc3)CC2)cc1,12.2% (inactive)
14,O=S(=O)(Nc1ccc2ccccc2c1)c1ccccc1,-3.83% (inactive)
15,Cc1scc(C(=O)O)c1-c1c(C(=O)O)csc1C,-5.12% (inactive)
16,O=C(c1ccccc1)c1nc2ccccc2n(CCCn2c(=O)c(C(=O)c3ccccc3)nc3ccccc32)c1=O,10.8% (inactive)
17,CCCn1c(NCc2c[nH]c3ccccc23)nc2ccccc21,-16.7% (inactive)
18,CCC(C)N1C(=O)/C(=C/c2ccc3c(c2)CCN3CCCCl)C(=O)NC1=S (configuration not stated),11.6% (inactive)
19,COc1ccc(-n2c(=O)c3ccccc3n(CC(=O)Nc3cc(C)on3)c2=O)cc1OC,-6.76% (inactive)
20,CCn1c2ccccc2c2cc(NC(=O)COc3ccccc3)ccc21,-7.07% (inactive)
21,CCCSc1nc(N2CCCC2)c2c(c1C#N)CC(C)(C)OC2,3.09% (inactive)
22,c1nc(N2CCC3(CC2)OCCO3)c2c3c(sc2n1)CCCC3,-0.83% (inactive)
23,C=CCc1ccccc1OCC(O)CN1CCN(CCN2C(=O)c3cccc4cccc(c34)C2=O)CC1 (configuration not stated),8.96% (inactive)
24,COc1ccc([N+](=O)[O-])cc1N(CC(O)Cn1nnc2ccccc21)S(=O)(=O)c1ccc(C)cc1 (configuration not stated),8.93% (inactive)

row,Compound,inhibition
1,Cc1ccc(/C(O)=C2\C(=O)C(=O)N(CC(C)O)C2c2cccc(F)c2)cc1 (configuration not stated),-24.2% (inactive)
2,COc1ccc(C2CC(c3ccccc3)=NN2C(=O)COC(=O)c2cccnc2)cc1 (configuration not stated),-4.41% (inactive)
3,CCOC(=O)/C=C1\SCC(=O)N1CC(=O)NC1CCCCC1,5.36% (inactive)
4,COC(=O)c1ccc2c(=O)n(CCN3CCOCC3)c(SCC(=O)C(C)(C)C)nc2c1,-14.9% (inactive)
5,Cc1nn(-c2ccccc2)c(N2CCCC2)c1/C=N/Nc1ccc(S(N)(=O)=O)cc1[N+](=O)[O-],38% (inactive)
6,c1ccc2c(c1)ncn2CCCCOc1ccc2c(c1)CCC2,5.38% (inactive)
7,Cc1ncoc1C(=O)Nc1cccc(Cl)c1,-2.48% (inactive)
8,CC1N(C)c2cc(NC(=O)c3ccco3)ccc2C1(C)C (configuration not stated),7.13% (inactive)
9,CSc1cccc(NC(=O)c2ccco2)c1,0.75% (inactive)
10,O=C(Nc1ccc2c(c1)oc1ccccc12)N1CCOCC1,-1.29% (inactive)
11,O=C(NCC(=O)N(c1cccnc1)C(C(=O)NCc1ccco1)c1ccccc1)c1ccco1 (configuration not stated),3.62% (inactive)
12,CC(=O)c1c(C)n([O-])c2cc(F)c(F)cc2[n+]1=O,3.8% (inactive)
13,Cc1c(C(=O)Nc2cccc(Cl)c2)c2ccccn2c1CCc1ccncc1,0.01% (inactive)
14,CCOc1ccc(-c2nnc(SCc3nnc(-c4ccccc4)o3)n2-c2ccccc2F)cc1,-12.2% (inactive)
15,CCC(CC)NC(=O)COC(=O)c1ccc(OCC(=O)Nc2ccccc2OC)c(OC)c1,7.06% (inactive)
16,Cc1nn(-c2ccccc2)c(C)c1C(=O)OC/C(O)=C(\C#N)c1nc2ccccc2[nH]1,2.85% (inactive)
17,COC(=O)c1sc2nc(CSc3nc4ccc(C)cc4[nH]3)[nH]c(=O)c2c1C,-22.2% (inactive)
18,CCOCC(=O)Nc1ccc(F)c(F)c1,-1.81% (inactive)
19,Nc1nc(N)nc(-c2ccccc2)n1,0.22% (inactive)
20,O=C(NCCCc1ccccc1)Nc1cccc(Cl)c1,11.9% (inactive)
21,CC(C)(C)c1ccc(NC(=O)COC(=O)c2ccc([N+](=O)[O-])s2)cc1,-1.36% (inactive)
22,N/C(=N/OC(=O)c1ccccc1Cl)c1ncc([N+](=O)[O-])s1,7.99% (inactive)
23,O=C(Nc1cccc(Cl)c1)Nc1ccc2c(c1)OCO2,17.6% (inactive)
24,CCOC(=O)Nc1ccc(C)cc1C,-8.78% (inactive)

row,Compound,inhibition
1,CCOC(=O)c1sc(-c2ccc(C(F)(F)F)cc2)nc1O,0.14% (inactive)
2,O=C(NNc1c2ccccc2nc2ccccc12)c1ccccc1O,6.64% (inactive)
3,CC(C)c1ccc(NC(=O)N(CCc2nc3ccccc3[nH]2)C2CCCC2)cc1,-4.79% (inactive)
4,Cc1ccc(CNC(=O)Nc2cccs2)cc1,0.25% (inactive)
5,CCCc1cc(C(=O)NNC(=S)NC(C)c2ccccc2)cs1 (configuration not stated),-11.8% (inactive)
6,Cc1noc(C)c1CSc1nc2ccccc2nc1NS(=O)(=O)c1ccc(Cl)cc1,11% (inactive)
7,COc1ccc(C(=O)NC(=S)NCc2ccc(-c3nc4ccccc4o3)cc2)cc1OC,-4.99% (inactive)
8,O=C(O)CC(NC(=S)NCc1ccccc1)C(=O)O (configuration not stated),-4.62% (inactive)
9,Cc1cc(Nc2ccc(Cl)cc2)nc(N)n1,20.8% (inactive)
10,O=S(=O)(c1ccc(NC(=S)Nc2ccc3c(c2)OCO3)cc1)N1CCOCC1,-16.1% (inactive)
11,CC(C(=O)NC1CCS(=O)(=O)C1)N1C(=O)/C(=C/c2ccc(Cl)cc2)SC1=S (configuration not stated),-14.2% (inactive)
12,O=S1(=O)C=CC(Nc2cccc(Cl)c2)C1 (configuration not stated),-0.09% (inactive)
13,CC1=C(C(=O)OCC2CCCO2)C(c2cccc(C(F)(F)F)c2)C2=C(CC(c3ccco3)CC2=O)N1 (configuration not stated),-9.9% (inactive)
14,CN(CCNS(=O)(=O)c1ccc2c(c1)oc(=O)n2C)Cc1ccccc1,-17.6% (inactive)
15,COc1ccc(-c2cnn3c(N)c(S(=O)(=O)C(C)(C)C)cnc23)cc1,6.45% (inactive)
16,O=C(N/N=C/C1CC=CCC1)c1ccc(Cl)cc1O (configuration not stated),33.9% (inactive)
17,O=C(N/N=C/C1C(c2ccccc2)C1(Cl)Cl)c1cccc(Cl)c1 (configuration not stated),14.5% (inactive)
18,N/C(=N\OC(=O)COc1ccc(Cl)cc1)c1cccnc1,4.11% (inactive)
19,CC(=O)Nc1ccc(OC(=O)c2cccnc2)cc1,-26.3% (inactive)
20,O=C(N/N=C/c1ccc(Cl)cc1Cl)c1cccc(F)c1,-13.2% (inactive)
21,C/C(=C\C(=O)c1cccnc1)Nc1ccc(O)cc1,-26.2% (inactive)
22,N/C(=N\OC(=O)Cc1ccc(Cl)cc1)c1cccnc1,16.3% (inactive)
23,N#CC(CC(=O)c1ccc(F)cc1)c1ccc2c(c1)OCO2 (configuration not stated),-2.1% (inactive)
24,C/C(=N\NC(=S)Nc1ccc(F)cc1)c1ccc2c(c1)OCCO2,-25.7% (inactive)
